In PubChem BioAssay (NCI):
The panel holds about 83,000 compounds, 20% with a hit somewhere; the sample as a whole holds those more often.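 Single-dose data. Exposure time 48 hours. Values below 10 considered active.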 The source made the active and inactive calls.

system: BT-549 breast; test: NCI-60 one-dose screen, 48 h (100 = growth as untreated, 0 = no growth, -100 = all killed); settings: 10 µM unless noted

Structure (SMILES)	growth
CCC(=O)Nc1nnc(Cc2ccc(OC)c(OC)c2)s1	-66.8% (active)
NC(=O)c1cc(Cl)ccc1NC(=O)COc1ccccc1	43.8% (inactive)
O=C1NC(=S)S/C1=C\c1cccc([N+](=O)[O-])c1	81.2% (inactive)
CCCCCn1c(=N)n(CC(O)COc2cccc(C)c2)c2ccccc21 (stereo not given)	-16.9% (active)
Cn1c2ccccc2c2nn(C(=O)c3ccccc3)c(=O)nc21	114% (inactive)
N#CC1=C(N)Oc2cc(N)ccc2C1c1ccc(F)cc1 (stereo not given)	69.2% (inactive)
COc1ccc(-c2c3c(N)c4c(nc3nc3c2c(C)nn3-c2ccccc2)CCCCC4)cc1	80.9% (inactive)
CC(C)OC1=C(Cl)C(=O)c2ccccc2C1=O	59.7% (inactive)
O=c1[nH]c(-c2ccccn2)nc2sc3c(c12)CCCCCC3	62.2% (inactive)
COc1cc(-c2nc3ccccc3o2)cc(CN2CCN(c3ccccc3)CC2)c1O	55.3% (inactive)
CN([N-]C(=O)CC(=O)[N-]N(C)C(=S)c1ccccc1)C(=S)c1ccccc1.[Cu+2]	-73% (active)
COC(=O)c1ccc(C(=O)Nc2ccccc2N)cc1	60% (inactive)
FC(F)(F)c1cc(CNc2ncc(Br)c(Cl)n2)cc(C(F)(F)F)c1	83.7% (inactive)
COc1ccc(NC(=O)COc2ccccc2)c(C(N)=O)c1	55.9% (inactive)
Cn1c2ccccc2c2nn(Cc3ccccc3)c(=O)nc21	110% (inactive)
CCCCNNC(=O)c1ccc(Br)cc1	78.7% (inactive)
Cc1nc2cc(Nc3nc(Nc4ccc(F)cc4)nc(-c4cccs4)n3)ccc2n1Cc1ccccc1	69.5% (inactive)
Cc1ccc(C2SCC(=O)N2NC(=O)c2[nH]c3ccc(F)cc3c2-c2ccccc2)cc1 (stereo not given)	93.2% (inactive)
O=S(=O)(OCCO)c1ccccc1	105% (inactive)
Cc1nc2cc(Nc3nc(N4CCOCC4)nc(N4CCN(C)CC4)n3)ccc2n1Cc1ccccc1	103% (inactive)
Clc1ccc(C2=NN(c3ccccc3)[C@H](c3cn(-c4ccccc4)nc3-c3ccccc3)C2)cc1	112% (inactive)
CCSc1nnc2c3cc(Br)ccc3n(C)c2n1	95.6% (inactive)
Cc1nn(-c2ccccc2)c2nc3nc4c(c(N)c3c(-c3ccc(Cl)cc3)c12)CCCC4	113% (inactive)
Cc1ccc(S(=O)(=O)N(c2ccc(Cl)cc2)c2ccc(Br)cc2C(=O)O)cc1	134% (inactive)
Cc1ccc2c(c1)c(Sc1ccc(C(=O)NO)cc1)c1n2CN(C)CC1	54.3% (inactive)
CCCCCCCCCCCC(=O)[O][Sn]([CH2]CCC)([CH2]CCC)[CH2]CCC	-100% (active)
COc1cc(NC(=O)COc2ccccc2)c(C(N)=O)cc1OC	59.5% (inactive)
C=CC(=O)N1CC2(CCC(n3nc(-c4ccc(Oc5ccccc5)cc4)c4c(N)ncnc43)CC2)C1	-69.3% (active)
CCOC(=O)c1cc2c(n(C)c1=O)-c1cnn(-c3ccc(OC)cc3)c1CC2	101% (inactive)
O=C(Nc1nc2ccccc2[nH]1)C(=O)Nc1nc2ccccc2[nH]1	108% (inactive)
